A selection: hits, their analogues and other compounds. The true share with any hit is near 7.6%.
KB-V1 cytotox: kills drug-selected multidrug resistant KB-V1 cells | KB-V1 MDR cells viability, CellTiter-Glo, 72 h | Potency, µM (series often up to 46.1 µM), most hits filed as cytotoxic | 3.4% of 400,000 active; note: nearly all actives have a fitted effect of over 60% in size
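In this primary screen, KB-V1 cells overexpressing P-gp are incubated with library compounds (lowest to highest concentration) for 72 h at 37 degrees C before a luminescent ATP viability read.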
KB-3-1 tox: kills parental KB-3-1 adenocarcinoma cells. Potency, µM (highest dose often 46.1 µM), usual class: cytotoxic. KB-3-1 viability, CellTiter-Glo ATP luminescence, 72 h. AID 1347075. 1.4% of 400,000 active; note: nearly all actives have a fitted effect of over 60% in size
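72 h, 37 °C compound treatment of KB-3-1 parental cells; CellTiter-Glo added, 10 min, luminescence read. Data corrected against DMSO-only plates and normalized before curve fitting.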
MCF10A rerep: induces DNA re-replication in MCF 10a normal breast cells. MCF 10A DNA re-replication, Hoechst nuclear intensity, 48 h. Potency, µM (top dose mostly 46.1 µM), most hits filed as activators. 2.9% of 350,000 active. AID 624296; note: nearly all actives have a fitted effect of over 50% in size
KCNH2 3.1 block: KCNH2 3.1 (human) potassium channel inhibition. U2OS KCNH2 3.1, thallium flux FluxOr; stronger effect = lower value. activity change, % (tested at about 1.8 µM). 0.95% of 340,000 active. AID 720553;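 active = maximum activity change below -70%; inconclusive = maximum activity change from -70% to -50%; inactive = maximum activity change above -50%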;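 note: thallium influx rate constant from kinetic fluorescence after stimulation buffer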
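Kinetic fluorescence (2 min after stimulation buffer) measures Tl+ influx through KCNH2 3.1 expressed by viral transduction in U2OS cells; the rate constant is normalized against DMSO controls serving as positive and negative references.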
SW480 rerep: DNA re-replication induction in SW480 cells; SW480 DNA re-replication, Hoechst DNA content imaging, 48 h; Potency, µM (series often up to 46.1 µM), most hits filed as activators; 1.8% of 340,000 active; AID 624297; note: nearly all actives have a fitted effect of over 55% in size
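Compounds, transferred as 23 nL by pin tool, were incubated with cells for 48 hr; DNA content per nucleus was then quantified by Hoechst staining and fluorescence plate imaging.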
hERG WT inh: KCNH2 (human, wildtype) channel inhibition | Q12809 | U2OS, BacMam KCNH2, thallium flux FluxOr; stronger effect = lower value | activity change, % at 1.84 µM | 0.37% of 340,000 active | AID 720551;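 active = maximum activity change below -70%; inconclusive = maximum activity change between -70% and -50%; inactive = maximum activity change above -50%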
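U2OS cells were transduced with wild-type KCNH2 virus (2.03 x 10^8 / mL) for 4 h at room temperature, then cultured overnight at 37 C. Thallium flux was read with FluxOr dye. Rate constants were normalized to DMSO controls.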
Hits are given with their value; i = inactive; ? = inconclusive; nt = no result given; [ ] = dose if it differs, or a comment. Unless noted, calls come from the whole dose curve; as a rule, active = well fitted curve in the direction sought with a large enough effect; inconclusive = small, poorly fitted or top-dose-only effect, or another doubt; inactive = no such curve, though single readings can be large; an effect the other way counts as inactive or inconclusive.

SMILES	KB-V1 cytotox	KB-3-1 tox	MCF10A rerep	KCNH2 3.1 block	SW480 rerep	hERG WT inh
CCN1CCN(C(=O)c2ccc(Cl)c(S(=O)(=O)N3CCOCC3)c2)CC1	i	i	i	i	i	i
Cc1nc2c3cc(F)ccc3n(CCN3CCCCC3)c2s1	i	?	23µM	i	?	i
CCCc1ccc(C2C3=C(CC(C)(C)CC3=O)NC3=C2C(=O)c2ccccc23)cc1 (stereo unspecified)	21µM	?	i	i	i	i
Cc1ccc(/C=C2/CNC/C(=C/c3ccc(C)cc3)C2=O)cc1	4.11µM	3.26µM	?	i	4.61µM	i
O=C(Nc1ccc(-c2nc3ccc(NC(=O)c4cccs4)cc3[nH]2)cc1)c1cccs1	i	6.5µM	?	i	?	i
COC(=O)c1c(-c2ccccc2)csc1NC(=O)CSc1ncnc2sc(C)c(C)c12	12µM	i	i	i	i	i
COc1cc(OC)cc(C(=O)Nc2ccc(-c3nc4ccccc4o3)cc2)c1	?	i	?	-111.9	i	i
COc1ccc(OC)c(NC(=O)COC(=O)CCS(=O)(=O)c2ccc(Cl)cc2)c1	?	i	i	i	i	i
CS(=O)(=O)Nc1cccc(C(=O)CC2(O)C(=O)Nc3ccc(Br)cc32)c1 (stereo unspecified)	i	i	8.2µM	i	?	i
CCc1nnc(NC(=O)c2nc(S(=O)(=O)Cc3ccccc3)ncc2Cl)s1	?	23µM	0.82µM	i	?	i
Cc1[nH]c2ccccc2c1C(=O)COC(=O)C1CC(=O)N(Cc2ccccc2)C1 (stereo unspecified)	i	i	i	i	i	i
CN(C)S(=O)(=O)c1cccc(NC(=O)c2cncc(Br)c2)c1	15µM	i	?	i	i	i
COCCOC(=O)c1c(C)oc2ccc(NS(=O)(=O)c3cccs3)cc12	i	i	i	i	i	i
Cc1c(NC(=O)C23CC4CC(CC(Br)(C4)C2)C3)c(=O)n(-c2ccccc2)n1C	i	i	i	i	i	i
N#CCCN(CCC#N)S(=O)(=O)c1ccc(C(=O)Nc2nc(-c3ccccc3)c(C(=O)c3ccccc3)s2)cc1	i	i	?	i	i	i
Cc1cc(C)c2c(c1)cc(C)c1nnc(SCC(=O)Nc3ccc(S(=O)(=O)N4CCCCC4)cc3)n12	18.4µM	i	i	i	i	i
CCOC(=O)c1c(NC(=O)CSc2nncs2)sc(C)c1C	i	i	i	i	i	i
COc1ccc(C(=O)NC2CCCc3ccccc32)cc1S(=O)(=O)N1CCOCC1 (stereo unspecified)	?	i	i	i	10µM	i
O=C(Nc1nc(-c2ccncc2)cs1)c1ccco1	?	i	i	i	i[9.22 µM]	i
O=C(C1=C[C@H](c2ccccc2)C[C@H](OCc2ccc(CO)cc2)O1)N1CCN(Cc2ccccc2)CC1	i	i	?	i	i[9.22 µM]	i
O=C(NC1CCCCCC1)c1ccc(S(=O)(=O)NCc2ccco2)cc1	21µM	i	i	i	i	i
O=C(CSc1ccc(-c2cccs2)nn1)Nc1ccccc1	12µM	i	i	i	i	i
O=S(=O)(Cc1cc(-c2ccccc2Cl)no1)c1ccccc1	i	i	i	i	i	i
c1cncc(CSc2nnc3ccc(-c4ccncc4)nn23)c1	i	i	i	i	i	-79
CCOc1ccccc1NC(=O)N1CCC(C(=O)c2ccc(F)cc2)CC1	i	i	?	i	i	i
SMILES	KB-V1 cytotox	KB-3-1 tox	MCF10A rerep	KCNH2 3.1 block	SW480 rerep	hERG WT inh
COCC(=O)Nc1ccc(Nc2ccccc2)cc1	i	i	i	i	i	i
CCOC1=C2CN(S(=O)(=O)c3ccc(C)cc3)C(c3ccc(C)cc3)CC2N(S(=O)(=O)c2ccc(C)cc2)C(c2ccccc2)C1 (stereo unspecified)	?	3.3µM	nt	nt	nt	nt
CCCc1nn(C)c(C(=O)Nc2cccc(CC)c2)c1Cl	18µM	i	?	i	i	i
COc1cc(C(=O)Nc2ccc3c(c2)nc(C)n3C)cc(OC)c1OC	i	4.1µM	i	i	15µM	i
O=C(NCCc1ccccc1F)C1CC(=O)N(c2ccccc2)C1 (stereo unspecified)	i	i	i	i	i	i
O=CNc1ccc2c(c1)Cc1cc([N+](=O)[O-])ccc1-2	?	2.3µM	?	i	3.3µM	i
O=C(Nc1c2c(nn1-c1ccccc1)CS(=O)(=O)C2)c1ccccc1C(F)(F)F	i	i	i	i	i	i
COc1ccc(CC(=O)Nc2ccc(S(=O)(=O)NC(C)C)cc2)cc1	16.4µM	i	i	i	i	i
Cc1cc(-c2nnc(-c3cc4ccccc4oc3=O)o2)c(C)n1-c1ccccc1	?	?	5.8µM	i	?	i
CC(C)N1CCOC1c1ccccc1 (stereo unspecified)	i	i	i	i	?	i
COCc1cc([C@@H]2C[C@H]3CN(c4ccccc4)C(=O)[C@]34CCCN24)ccc1OC	i	i	i	i	i	i
COc1ccc(C2Nc3ccccc3C(=O)N2Cc2ccco2)cc1COc1c(C)cccc1C (stereo unspecified)	i	16µM	nt	nt	nt	nt
Nc1cc(S(=O)(=O)Nc2ccc(Cl)cc2)ccc1N1CCOCC1	?	23.1µM	?	i	i	i
COc1cc(C(=O)Nc2ccccc2C2COC(=O)C2=N)cc(OC)c1OC (stereo unspecified)	12µM	i	i	i	i	i
Cc1ccc(S(=O)(=O)Oc2ccccc2/C=N/O)cc1	i	i	i	i	i	i
COc1ccc(S(=O)(=O)NCc2ccc(F)cc2)cc1OC	i	i	i	i	i	i
Cn1ccc2c(N3CCCCC3)cc3c(c21)C1CCC3O1 (stereo unspecified)	i	i	nt	nt	nt	nt
CCN(CC)C(=O)C1=C(C)N(CCC2=CCCCC2)C(=O)C(CC(=O)NCCN2CCOCC2)C1 (stereo unspecified)	i	i	nt	i	nt	i
CCCCN(CCCC)CCNC(=O)CNC(=O)c1cccs1	i	i	i	i	i	i
COc1ccc(C(=O)NCc2csc(C)n2)cc1OC1CCN(C(C)=O)CC1	nt	nt	i	i	i	i
CCN1CCc2c(OCC(=O)Nc3ccc(C)cc3)cccc2C1=O	i	i	i	i	i	i
CC(C)[C@H](NC(=O)c1ccccc1Cl)C(=O)OCc1cc([N+](=O)[O-])cc2c1OCOC2	20.6µM	i	i	i	i	i
CCOc1ccc(N(CC(=O)Nc2ccc(C)cc2)S(=O)(=O)c2c(C)noc2C)cc1	?	?	i	i	i	i
O=C(COC(=O)c1ccccc1Nc1ccccc1)c1ccccc1	i	i	?	i	i	-269
CC(Nc1nc(-c2ccc(F)cc2)cs1)c1nc2cc(Cl)c(N3CCCCC3)cc2n1CCOCCO (stereo unspecified)	i	?	i	i	i	i
COc1cccc2c(N/N=C/c3ccc(O)c(O)c3)cc(C)nc12	i	i	i	i	i	i
Cc1ccc(NS(=O)(=O)c2ccc(Br)cc2)nc1	i	i	i	i	i	i
CC(=O)NC(Cc1cccc(C)c1)C(=O)NC1CCN(c2ncccc2[N+](=O)[O-])CC1 (stereo unspecified)	15µM	i	i	i	i	i
COC(=O)CSc1nc2c(c(-c3ccc(O)cc3)c1C#N)CCCC2	i	i	18µM	i	?	i

Source: PubChem
